# Laboratory results published in PubChem BioAssay AID588763 (NMMLSC, 2011).
# Results with a measured potency or affinity are listed apart. Values without a mark were called inactive. Activity calls are given as the source filed them. No rule for the calls is given here.
# Biological target: Beta-2 adrenergic receptor (Homo sapiens) (UniProt P07550)
# Test: beta2AR agonists driving receptor internalization, dose response, cell-based, FAP fluorogen, flow cytometry, cherry pick 1 (AID 588763)
# Settings: AM2.2-beta2AR cells, 90 min; series mostly up to 33 µM; activation (receptor internalization): at the top concentration
# Beta-2 adrenergic receptor (Homo sapiens), sequence (P07550 whole entry, looked up): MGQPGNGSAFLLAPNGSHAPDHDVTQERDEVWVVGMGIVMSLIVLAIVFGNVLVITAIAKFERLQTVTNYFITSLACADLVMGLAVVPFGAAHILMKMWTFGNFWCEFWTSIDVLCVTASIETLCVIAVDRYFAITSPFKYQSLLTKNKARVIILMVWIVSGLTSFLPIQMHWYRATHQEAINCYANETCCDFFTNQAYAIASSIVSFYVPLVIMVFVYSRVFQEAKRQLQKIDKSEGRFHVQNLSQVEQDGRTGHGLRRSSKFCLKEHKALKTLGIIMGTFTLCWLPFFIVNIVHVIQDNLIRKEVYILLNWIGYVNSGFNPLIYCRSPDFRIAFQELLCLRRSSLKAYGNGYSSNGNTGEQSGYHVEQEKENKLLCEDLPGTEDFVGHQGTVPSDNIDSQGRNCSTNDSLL
SMILES,activation (receptor internalization) [%],outcome
COc1cc(C(O)CNC(C)C)cc(F)c1OC (stereo not drawn),-4.23,–
COc1ccc(OC)c(C(O)C2CCCCN2)c1 (stereo not drawn),-1.51,–
COc1ccc(C(O)CNC(C)C)c(F)c1OC (stereo not drawn),-16.5,–
CC(CCc1ccccc1)NC(C)C(O)c1ccc(O)cc1 (stereo not drawn),-5.05,–
CC(NCc1ccc(Cl)c(Cl)c1)C(O)c1ccccc1 (stereo not drawn),10.7,–
CCNCC(O)c1cccc(O)c1 (stereo not drawn),19.5,–
COc1ccc(OC)c([C@@H](O)[C@H](C)NC(C)(C)C)c1,–,inactive
COc1ccc(OC)c2c1CCC1NCCOC21 (stereo not drawn),-6.85,–
